Measurements from PubChem BioAssay.
Results filed as inconclusive are left out. Activity calls are given as the source filed them.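 How the source made its calls, unless noted: active means normalized viability below 100% at a tested concentration; inactive means the rest.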

Assays:
[1] = viability loss in pontine glioma line – cell-based, SU-DIPG-XIII, MIPE4.0, CellTiter-Glo, qHTS, dose response (AID 1347061; cut-off not given, nearly all actives have AC50 up to about 37 µM;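 further: cells exposed to compound for 48 hours before readout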); settings: CellTiter-Glo ATP luminescence
[2] = viability loss in pontine glioma line – cell-based, JHH-DIPG-1, MIPE4.0, CellTiter-Glo, qHTS, dose response (AID 1347062; cut-off not given, nearly all actives have AC50 up to about 27 µM;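 on AC50: cells exposed to compound for two days before readout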); settings: JHH-DIPG-1 viability, CellTiter-Glo ATP luminescence
[3] = growth inhibition of DIPG cells – cell-based, MIPE4.0 library, CellTiter-Glo luminescence, qHTS (AID 1347066; cut-off not given, nearly all actives have AC50 up to about 30 µM;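 further: cells exposed to compound for 48 hours before readout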); settings: SU-DIPG-VI viability, CellTiter-Glo ATP luminescence
[4] = viability loss in pontine glioma line – cell-based, SU-DIPG-XXV, MIPE5.0, CellTiter-Glo, qHTS, dose response (AID 1347065; cut-off not given, nearly all actives have AC50 up to about 26 µM;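 further: cells exposed to compound for 48 hours before ATP readout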); settings: CellTiter-Glo ATP luminescence
[5] = JHH-DIPG-1 glioma cell viability, MIPE5.0 library, CellTiter-Glo luminescence, qHTS (AID 1347067; cut-off not given, nearly all actives have AC50 up to about 26 µM;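 further: cells exposed to compound for 48 hours before readout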); settings: JHH-DIPG-1 glioma viability, CellTiter-Glo ATP luminescence
[6] = growth inhibition of DIPG cells – cell-based, MIPE5.0 library, qHTS (AID 1347068; cut-off not given, nearly all actives have IC50 up to about 30 µM;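 on IC50: cells exposed to compound for 48 hours before viability readout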); settings: SU-DIPG-XXV viability
[7] = viability loss in pontine glioma line – cell-based, SU-DIPG-IV, MIPE4.0, CellTiter-Glo, qHTS, dose response (AID 1347063; cut-off not given, nearly all actives have AC50 up to about 30 µM;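 further: compound exposure lasted 48 hours before the viability readout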); settings: CellTiter-Glo ATP luminescence
[8] = viability loss with induced miR-34 in A549 – imaging, A549 dox-inducible miR-34, nuclei and caspase counts, primary screen (AID 1347080;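 active means compounds whose cell count with miR-34 switched on is under 0.7 times the count with it off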); settings: A549 miR-34 inducible, Hoechst nuclei count, 48 h
[9] = MELAS cybrid and Rieske KO viability enhancers – cell-based, MELAS cybrids, Rieske KO mouse fibroblasts, CellTiter-Glo, primary screen (AID 1508586;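 active means mean z-score across replicates of 1.96 or higher in either the MELAS or the Rieske mutant cell line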;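 further: z relative to plate mean and SD of compound and empty wells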); settings: low glucose
[10] = viability loss in pontine glioma line – cell-based, SU-DIPG-XIII, MIPE5.0, CellTiter-Glo, qHTS, dose response (AID 1347064; cut-off not given, nearly all actives have AC50 up to about 23 µM;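 on AC50: cells exposed to compound for 48 hours before the viability read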); settings: CellTiter-Glo ATP luminescence
[11] = compounds altering HSF1 focus formation in cells – imaging, Selleck Cancer Library (AID 1347162; in the data active means plate-normalised HSF1 focus index below about 0.46); settings: human cells, HSF1 nuclear foci imaging, at 10 µM; SSMD: measured here: HSF1 foci SSMD mean; cell count: measured here: cell number; plate-normalised HSF1 focus index: stronger effect = lower value
[12] = drug combination growth inhibition, ovarian cancer – cell-based, oncology-focused library, rucaparib conditional, profiling panel (AID 1508598); settings: patient-derived ovarian cancer cells, CellTiter-Glo viability, 144 h, stronger effect = lower value
[13] = stronger effect = lower value, cell number ratio, induced over uninduced
[14] = measured here: relative caspase fold change +Dox/-Dox
[15] = measured here: total cells with miR-34 induction, stronger effect = lower value
[16] = measured here: total cells without miR-34 induction
[17] = MELAS cybrid survival, CellTiter-Glo 48 h, stronger effect = higher value
[18] = Rieske KO mouse fibroblast survival, CellTiter-Glo 72 h
[19] = at 0.000305 µM, OCI-C5x cells, with rucaparib 10 µM, 100% = cells with rucaparib alone
[20] = at 0.000305 µM, OCI-C5x cells, without rucaparib
[21] = at 0.000305 µM, OCI-P5x cells, with rucaparib 20 µM, 100% = cells with rucaparib alone
[22] = at 0.000305 µM, OCI-P5x cells, without rucaparib
[23] = at 0.00122 µM, OCI-C5x cells, with rucaparib 10 µM, 100% = cells with rucaparib alone
[24] = at 0.00122 µM, OCI-C5x cells, without rucaparib
[25] = at 0.00122 µM, OCI-P5x cells, with rucaparib 20 µM, 100% = cells with rucaparib alone
[26] = at 0.00122 µM, OCI-P5x cells, without rucaparib
[27] = at 0.00488 µM, OCI-C5x cells, with rucaparib 10 µM, 100% = cells with rucaparib alone
[28] = at 0.00488 µM, OCI-C5x cells, without rucaparib
[29] = at 0.00488 µM, OCI-P5x cells, with rucaparib 20 µM, 100% = cells with rucaparib alone
[30] = at 0.00488 µM, OCI-P5x cells, without rucaparib
[31] = at 0.0195 µM, OCI-C5x cells, with rucaparib 10 µM, 100% = cells with rucaparib alone
[32] = at 0.0195 µM, OCI-C5x cells, without rucaparib
[33] = at 0.0195 µM, OCI-P5x cells, with rucaparib 20 µM, 100% = cells with rucaparib alone
[34] = at 0.0195 µM, OCI-P5x cells, without rucaparib
[35] = at 0.0781 µM, OCI-C5x cells, with rucaparib 10 µM, 100% = cells with rucaparib alone
[36] = at 0.0781 µM, OCI-C5x cells, without rucaparib
[37] = at 0.0781 µM, OCI-P5x cells, with rucaparib 20 µM, 100% = cells with rucaparib alone
[38] = at 0.0781 µM, OCI-P5x cells, without rucaparib
[39] = at 0.313 µM, OCI-C5x cells, with rucaparib 10 µM, 100% = cells with rucaparib alone
[40] = at 0.313 µM, OCI-C5x cells, without rucaparib
[41] = at 0.313 µM, OCI-P5x cells, with rucaparib 20 µM, 100% = cells with rucaparib alone
[42] = at 0.313 µM, OCI-P5x cells, without rucaparib
[43] = at 1.25 µM, OCI-C5x cells, with rucaparib 10 µM, 100% = cells with rucaparib alone
[44] = at 1.25 µM, OCI-C5x cells, without rucaparib
[45] = at 1.25 µM, OCI-P5x cells, with rucaparib 20 µM, 100% = cells with rucaparib alone
[46] = at 1.25 µM, OCI-P5x cells, without rucaparib
[47] = at 5 µM, OCI-C5x cells, with rucaparib 10 µM, 100% = cells with rucaparib alone
[48] = at 5 µM, OCI-C5x cells, without rucaparib
[49] = at 5 µM, OCI-P5x cells, with rucaparib 20 µM, 100% = cells with rucaparib alone
[50] = at 5 µM, OCI-P5x cells, without rucaparib

O=c1c(-c2ccc(O)cc2)coc2cc(OC3O[C@H](CO)[C@@H](O)[C@H](O)[C@H]3O)cc(O)c12 (stereo partly drawn)
active: AC50 [1] 20.9 µM
inactive: outcome [2] | outcome [3]

CN1CCc2c(n(Cc3ccc(C(=O)NO)cc3)c3ccccc23)C1
active: AC50 [2] 23.5 µM | AC50 [4] 18.6 µM
inactive: outcome [1]

CC(C)(C)C(=O)Oc1ccc2c(c1)nc(NC(=O)c1cccc([N+](=O)[O-])c1)n2CCCO
inactive: outcome [1] | outcome [2] | outcome [3] | outcome [5] | outcome [6]

CCCCOc1c(C(=O)c2c(F)cc(C)cc2F)cnc2n[nH]cc12
-1.74: z-score [9, 18]
0.597: fold change [8, 14]
active: AC50 [7] 4.18 µM | AC50 [4] 1.66 µM | IC50 [6] 3.72 µM
1900: cell count [8, 16]
1950: cell count [8, 15]
inactive: outcome [1] | fold change [8, 13] 1.03 | z-score [9, 17] 0.523

CC(=O)N1CCN(c2ccc(OCc3nn(C)c(C)c3-c3cccc4c(CCCOc5cc(C)c(Cl)c(C)c5)c(C(=O)O)n(Cc5cccnc5)c34)cc2)CC1
inactive: outcome [1]
active: AC50 [7] 23.5 µM | AC50 [3] 20.9 µM

Cc1cccc2c1CC[C@H](CN1CCC(c3c(Cl)cccc3Cl)CC1)C[C@@H]2O
inactive: outcome [1] | outcome [3]

CN(C[C@@H]1COCCO1)S(=O)(=O)Nc1ccc2ccc3ncc(-c4cnn(C)c4)cc3c(=O)c2c1
active: AC50 [1] 2.64 µM | AC50 [10] 2.63 µM | AC50 [4] 2.09 µM | IC50 [6] 3.32 µM
inactive: outcome [3]

O=C(NOC[C@H](O)CO)c1ccc(F)c(F)c1Nc1ccc(I)cc1F
2470: cell count [8, 16]
2.04: fold change [8, 14]
3.29: SSMD [11]
inactive: outcome [3] | fold change [8, 13] 1.03 | plate-normalised HSF1 focus index [11] 1.21 | viability [12, 19] 115% | viability [12, 20] 103% | viability [12, 23] 110% | viability [12, 24] 103% | viability [12, 27] 111% | viability [12, 28] 101% | viability [12, 31] 111% | viability [12, 35] 120%
2530: cell count [8, 15]
7460: cell count [11]
active: AC50 [1] 1.05 µM | AC50 [2] 2.35 µM | viability [12, 21] 79.9% | viability [12, 22] 86.4% | viability [12, 25] 73.1% | viability [12, 26] 80% | viability [12, 29] 60% | viability [12, 30] 73.8% | viability [12, 32] 96.8% | viability [12, 33] 51.1% | viability [12, 34] 67.5% | viability [12, 36] 94.3% | viability [12, 37] 46.8% | viability [12, 38] 62.3% | viability [12, 39] 98.2% | viability [12, 40] 86.8% | viability [12, 41] 41% | viability [12, 42] 50.2% | viability [12, 43] 66.9% | viability [12, 44] 68.4% | viability [12, 45] 40.4% | viability [12, 46] 44.1% | viability [12, 47] 34.4% | viability [12, 48] 37.4% | viability [12, 49] 30.5% | viability [12, 50] 38.4%

CCOC(=O)c1c(CSc2ccccc2)n(C)c2cc(Br)c(O)c(CN(C)C)c12
6850: cell count [8, 16]
active: AC50 [4] 20.9 µM
inactive: outcome [1] | outcome [3] | outcome [6] | fold change [8, 13] 0.89 | z-score [9, 17] -0.35
-0.358: z-score [9, 18]
6100: cell count [8, 15]
0.958: fold change [8, 14]

COc1ccc(COc2cc3oc(=O)c4cc(C(C)O)ccc4c3cc2OC)cc1 (stereo not drawn)
1.45: fold change [8, 14]
-0.619: SSMD [11]
7360: cell count [8, 15]
active: viability [12, 22] 97.5% | viability [12, 26] 98% | viability [12, 29] 98.6% | viability [12, 33] 99.9% | viability [12, 34] 98.3% | viability [12, 38] 96% | viability [12, 42] 92.5% | viability [12, 46] 94.4% | viability [12, 49] 92.1% | viability [12, 50] 90.6%
7240: cell count [11]
inactive: outcome [1] | outcome [10] | outcome [4] | outcome [6] | fold change [8, 13] 0.923 | plate-normalised HSF1 focus index [11] 0.961 | z-score [9, 17] -0.463 | viability [12, 19] 108% | viability [12, 20] 122% | viability [12, 21] 103% | viability [12, 23] 119% | viability [12, 24] 114% | viability [12, 25] 108% | viability [12, 27] 121% | viability [12, 28] 104% | viability [12, 30] 101% | viability [12, 31] 118% | viability [12, 32] 118% | viability [12, 35] 122% | viability [12, 36] 114% | viability [12, 37] 103% | viability [12, 39] 113% | viability [12, 40] 100% | viability [12, 41] 102% | viability [12, 43] 126% | viability [12, 44] 107% | viability [12, 45] 103% | viability [12, 47] 132% | viability [12, 48] 130%
7980: cell count [8, 16]
0.921: z-score [9, 18]
